Experimental data published in PubChem BioAssay AID1868 (National Center for Advancing Translational Sciences (NCATS), 2009).
The whole screen tested about 270,000 compounds, of which about 20 (0.007%) were called active. Not all results are given here. A number with no mark means an inactive call. Calls follow the shape of the dose curve; as a rule, active = well fitted inhibition curve with a large enough effect; inconclusive = small, poorly fitted or top-dose-only effect, or effect the other way; inactive = flat fitted curve, though single readings scatter.

What follows are compounds tested against Galactokinase (Homo sapiens) (UniProt P51570) (assay: qHTS Assay for Inhibitors of Human Galactokinase (GALK)). Conditions: Purified GALK, Kinase-Glo residual ATP luminescence; series mostly up to 57.5 µM; activity change, negative = inhibition: at the top concentration.
Sequence of Galactokinase (Homo sapiens) (P51570 whole entry, looked up): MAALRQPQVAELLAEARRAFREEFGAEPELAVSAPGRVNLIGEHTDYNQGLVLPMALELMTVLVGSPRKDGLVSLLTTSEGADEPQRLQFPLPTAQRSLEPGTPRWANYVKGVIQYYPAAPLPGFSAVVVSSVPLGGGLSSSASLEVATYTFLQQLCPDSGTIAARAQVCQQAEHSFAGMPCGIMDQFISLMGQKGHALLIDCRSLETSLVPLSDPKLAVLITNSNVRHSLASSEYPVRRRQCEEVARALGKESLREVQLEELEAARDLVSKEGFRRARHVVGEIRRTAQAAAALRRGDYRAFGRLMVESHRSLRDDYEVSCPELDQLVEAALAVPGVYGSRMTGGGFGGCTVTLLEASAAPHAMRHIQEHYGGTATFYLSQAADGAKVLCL
Source text: NIH Molecular Libraries Probe Production Centers Network [MLPCN] NIH Chemical Genomics Center [NCGC] MLPCN Grant: R03 MH085689-01 Assay Submitter (PI): Kent Lai (University of Utah School of Medicine, 50 N Mario Capecchi Drive, Salt Lake City, UT 84132) NCGC Assay Overview: Inherited deficiency of galactose-1-phosphate uridyltransferase (GALT) can result in a potentially lethal disorder called Classic Galactosemia (OMIM 230400). Several lines of evidence indicate that an elevated level of galactose-1-phosphate (gal-1-p), the product of galactokinase (GALK), is a major, if not sole, pathogenic mechanism in patients with classic galactosemia. Therefore, finding inhibitors of GALK is a potential novel therapy for this inherent metabolic disease and is the long term goal of this project. GALK (provided by the assay submitter) was assayed using ATP and D-(+)-Galactose (Sigma-Aldrich cat# G0750) as substrates. Promega Kinase-Glo Plus (cat# V3774) technology was used to detect the residual ATP following kinetic reaction. Briefly, the Kinase-Glo Plus contains Ultra-Glo [2] luciferase and D-luciferin which generates a bioluminescence signal from the remaining ATP.
NCGC Assay Protocol Summary: Three uL/well of ATP-buffer solution (35 uM ATP, 20mM HEPES pH8.0, 5 mM MgCl2, 60 mM NaCl, 1 mM DTT, 0.01% BSA final concentration) was dispensed into 1536-well, assay plates (Greiner, solid white medium-binding plates) with Aurora Discovery BioRAPTR Flying Reagent Dispenser (FRD; Beckton-Dickenson). Compound solution (23 nL) was transferred to the assay plate using the Kalypsys 1536-pin tool. One uL/well GALK-galactose solution (5 nM GALK, 100 uM galactose, 20 mM HEPES pH8.0, 5 mM MgCl2, 60 mM NaCl, 1 mM DTT, 0.01% BSA final concentration) was then added using the FRD yielding a total kinase reaction volume of 4 uL/ well. After 1 hour of room temperature incubation, 4 uL Kinase-Glo Plus reagent was added for a final assay volume of 8 uL/ well. Luminescence was detected with the ViewLux plate reader (Perkin Elmer, Waltham, MA) after 10 min incubation using a 1 sec exposure time and 2x binning.
% is scaled to controls: 0 for no effect and ±100 for the full control effect.

Row | SMILES | activity change, negative = inhibition [%]
1 | COc1cccc(NC(=O)C(=O)c2cn(CC(=O)N3CCOCC3)c3ccccc23)c1 | 0.368
2 | CCOC(=O)C1CCCN(CCSc2ccc(C)cc2)C1 (centres undefined) | -3.07
3 | O=C(Nc1ccc(S(=O)(=O)NCC2CCCO2)cc1)c1ccc(F)cc1 (centres undefined) | -2.11
4 | Cc1ccccc1NC(=S)NC(=O)Cc1ccc(Cl)cc1 | 7.47
5 | COCCN1CCN(C(=O)c2cc(COc3ccc(F)cc3Cl)on2)CC1 | 5.12
6 | COc1ccc(N(C(=O)c2snc(C(N)=O)c2N)C(C(=O)NC2CCCC2)c2ccc(C)o2)c(OC)c1 (centres undefined) | -1.02
7 | O=C(CCl)NNc1nc(-c2ccccc2)c2cc(Cl)ccc2n1 | 0.907
8 | CCOC(=O)Nc1ccc2c(c1)N(C(=O)CCCl)c1ccccc1[S@]2=O | -2.31
9 | NC(=O)CSc1nnc(NC(=O)c2ccc(Br)o2)s1 | 3.28
10 | CN(C(=O)CCN1C(=O)/C(=C/c2ccccc2F)SC1=S)C1CCS(=O)(=O)C1 (centres undefined) | 7.27
11 | O=C(CC(n1cncn1)C(Cl)(Cl)Cl)c1ccc([N+](=O)[O-])cc1 (centres undefined) | 1.45
12 | Cc1ccc(NC(=O)CSc2cccc3cccnc23)c(C)c1 | -1.71
13 | Cc1ccc(/C=N/NC(=O)c2cc3ccccc3cc2O)o1 | 0.24
14 | COc1ccc(OCc2cc(C(=O)N3CCCC3)no2)c2ccccc12 | -7.05
15 | COc1ccccc1C(=O)NC(=S)Nc1ccccc1N1CCCCC1 | -4.03
16 | COc1ccc([N+](=O)[O-])cc1N(CC(=O)Nc1ccccc1C(=O)N1CCOCC1)S(C)(=O)=O | 2.62
17 | COc1cccc(C(=O)N/N=C(\C)c2cccc(NC(=O)c3ccc(F)cc3)c2)c1OC | -11.7
18 | Oc1ccccc1-c1cc(-c2ccc(Cl)cc2)n[nH]1 | -6.23
19 | CCSc1nc2sc3c(c2c(=O)n1-c1ccc(C)cc1)CCN(C)C3 | -3.96
20 | COc1ccc(NCCc2ccccn2)cc1 | -1.27
21 | Cc1ccc(NS(=O)(=O)c2ccc3c(c2)oc(=O)n3C)c(C)c1 | 2.68
22 | O=C(Nc1cccc(Cl)c1Cl)c1ccccc1NC(=O)C1CC=CCC1C(=O)O (centres undefined) | -4.93

Row | SMILES | activity change, negative = inhibition [%]
23 | S=C(Nc1ccc(Cl)cc1Cl)N1CCCC1 | 0.847
24 | O=C(Nc1ccnn1C1CCN(Cc2cccc(OCCO)c2)CC1)C1CCCC1 | 3.25
25 | CC(C)(C)c1ccc(Cn2nnc3c(=O)[nH]c(C4CCCN(C(=O)c5ccco5)C4)nc32)cc1 (centres undefined) | -1.13
26 | CCc1ccccc1OCC(=O)Nc1ccc2c(c1)OCCO2 | 13.3
27 | O=[N+]([O-])c1ccc2c(c1)Nc1nc3ccccc3nc1N2 | 6.04
28 | CC1CN(C(=O)CCC(=O)NCCCN2CCC(Cc3ccccc3)CC2)c2cc(Cl)ccc2O1 (centres undefined) | -0.958
29 | Cc1ccc(CSc2nsc(C)c2C#N)cc1 | -1.65
30 | CC(=O)c1ccc(NC(=O)c2sc3nc4n(c(=O)c3c2C)CCCCC4)cc1 | 3.59
31 | CC(C)=CCN1CCN(CCCc2ccccc2)CC1CCO (centres undefined) | 3.23
32 | O=C(Nc1ccc(C2CC2(Cl)Cl)cc1)c1cccc([N+](=O)[O-])c1 (centres undefined) | 0.976
33 | COc1ccccc1/C=C/C(=O)NC(=S)N1CCOCC1 | -1.25
34 | COC(=O)c1ccc(COc2ccc(/C=C/C(=O)c3ccc(OC)c(CSCC(=O)O)c3)cc2OC)cc1 | -6.55
35 | COc1ccc(NC(=O)CCCC2CCCCC2)c(OC)c1 | -2.48
36 | O=c1c2ccccc2ncn1CCCCOc1ccccc1F | 1.26
37 | Brc1ccccc1/C=N/Nc1nc2ccccc2o1 | -2.18
38 | COc1ccc(OC)c(NC(=O)Cc2cccs2)c1 | -3.6
39 | CC(CN1CCOCC1)OC(=O)c1ccc(C(C)(C)C)cc1 (centres undefined) | 5.88
40 | O=C(CNC(=O)c1ccc(F)cc1)c1ccccc1 | 7.94
41 | CCOC(=O)C(Cc1ccc(N)cc1)N1C(=O)c2ccccc2C1=O (centres undefined) | -2.49
42 | COc1ccccc1N1CCN(/N=C/c2ccc(O)cc2O)CC1 | 0.0195
43 | CC(=O)N[C@@H](C)C(=O)N1CCC(n2nccc2NC(=O)CCCc2ccccc2)CC1 | -8.5
44 | COc1ccc(C(=O)NCCSc2ccccc2C)cc1 | 2.87

Row | SMILES | activity change, negative = inhibition [%]
45 | CCOCc1nnc(NC(=O)CCS(=O)(=O)Cc2ccccc2)s1 | 17.2
46 | CCC(=O)Nc1ccc(-c2ccc(N3CCCCC3)nn2)cc1 | 6.79
47 | COc1ccc(-c2csc3ncnc(N4CCN(S(=O)(=O)c5ccccc5C#N)CC4)c23)cc1 | -1.81
48 | CC(=O)Nc1ccc(S(=O)(=O)Nc2cc(C)cn(Cc3ccc(C)cc3)c2=O)cc1 | -2.01
49 | COc1ccc(CN2CCCC(N3CCc4ccccc4C3)C2)c(O)c1 (centres undefined) | 3.61
50 | CC1CCN(S(=O)(=O)c2ccc3c(c2)n(C)c(=O)n3C)CC1 | 1.48
51 | Cc1ccccc1Nc1nc(-c2cccnc2)cs1 | 4.19
52 | CC1=NN(C(N)=S)C(=O)C1N=Nc1cc(Cl)ccc1Cl (centres undefined) | -1.93
53 | CC(C)(C)c1ccc(SCCc2ccncc2)cc1 | 2.38
54 | O=C(/C=C/c1ccc([N+](=O)[O-])o1)NNC(=O)c1ccc(F)cc1 | 4.88
55 | CC(C)(C)C(=O)NC1CC2CCCC(C1)N2C(=O)Nc1ccccc1F (centres undefined) | -7.57
56 | Cc1cc(C)c2nc(N(CCN(C)C)C(=O)/C=C/c3cccs3)sc2c1 | 0.912
57 | COc1ccc(C(=O)O/N=C(\N)c2ccccn2)cc1[N+](=O)[O-] | 4.35
58 | CS(=O)(=O)N1CCN(C(=O)CSc2ccccc2)CC1 | 1.25
59 | CCC(C)c1ccc(NC(=S)N2CCCC2)cc1 (centres undefined) | -5.24
60 | O=C(CN1CCN(c2cccc(Cl)c2)CC1)Nc1ccc(S(=O)(=O)N2CCOCC2)cc1 | 6.53
61 | CCc1ccccc1NC(=O)c1ccc2snnc2c1 | 3.35
62 | CN(c1ccc(O)cc1)c1nc(-c2cccnc2)cs1 | 4.72
63 | Cc1ccc(C(=O)Nc2nnc(C3=COCCO3)o2)cc1C | 1.42
64 | CCN1CCN(c2sc(S(C)(=O)=O)nc2S(=O)(=O)c2ccc(Cl)cc2)CC1 | -4.5
